Results filed as inconclusive are left out. A number with no mark means an inactive call. The source made the active and inactive calls. Calls come from the whole dose curve; as a rule, active = well fitted cell-killing curve with a large enough effect; inconclusive = small, poorly fitted or top-dose-only effect; inactive = flat fitted curve, though single readings scatter. Peptide text beside a SMILES is read from it. * marks the point of attachment. Hexanoyl = CCCCCC(=O)*
Experiment: Vero-766 cells viability qHTS against the NCATS CANVASS Library: Counterscreen for Zika virus inhibition assay (AID 1347394); note: nearly all actives have a fitted effect of over 60% in size
Settings: Vero 766 viability, CellTiter-Glo luminescence, 72 h; series mostly up to 46.1 µM; activity change, negative = cytotoxic: at the top concentration
Source text: Natural products and their derivatives continue to be wellsprings of nascent therapeutic potential. However, many laboratories have limited resources for biological evaluation, leaving their previously isolated or synthesized compounds largely or completely untested. To address this issue, the Canvass library of natural products was assembled (https://tripod.nih.gov/canvass), in collaboration with academic and industry researchers, for quantitative high-throughput screening (qHTS) across a diverse set of cell-based and biochemical assays. The pure (>85% purity by liquid chromatography/mass spectrometry [LC/MS]) Canvass library of 346 natural products were submitted by 45 academic laboratories and companies around the world. We collected pure natural products to circumvent deconvolution and structure elucidation due to time and resource limitations. The library was formatted into 1536-well plates and evaluated in 50 qHTS (in an 11-pnt concentration series) bioassays with broad scope of disease-relevant mechanisms. The resulting data set from 50 different assays was then systematically analyzed to identify overall trends and specific natural products with interesting biological activities. Reported herein are the results of each individual qHTS and their corresponding assay protocol. The vero cell viability assay was performed in the absence of Zika virus utilizing Cell Titer Glo to eliminate toxic compounds. A decrease in the luminescence signal is caused by cytotoxic compounds. National Center for Advancing Translational Sciences (NCATS), Rockville, MD National Institute of Health (NIH), Bethesda, Maryland
Zika-counterscreen assay protocol: 1. In a white-solid bottom, 1536-well tissue culture plate (Corning 7494), 3 uL of Vero 766 cells derived (African Green Monkey) were dispensed into columns 1, 2, and 5 - 48 using a Multidrop Combi (Thermo Fisher Scientific) at a final concentration of 1000 cells / well. Media only was dispensed in columns 3 and 4 to be used as a control (100% inhibition). 2. The assay plates were incubated overnight at 37C, 5% CO2, 95% humidity to acclimate and attach. 3. […] of compounds (in DMSO; columns 5-48) were pin transferred into the assay plates using the Kalypsis pin tool (Wako USA) equipped with a 1536-well pin heads. This yields a final concentration range of 0.001 - 77 uM. The assay plates were sealed with breathable film. 4. The assay plates were incubated for 72 hours at 37C, 5% CO2, 95% humidity. 5. After incubation, the seals were removed by Xpeel Automated Plate Seal Remover (Brooks Life Sciences) and 2.5 uL of CellTiter Glo reagent (Promega) was dispensed into the wells (columns 1 - 48, rows 1 - 32). 6. Luminescence signal was obtained via the ViewLux plate reader (Perkin Elmer) using the clear emission filter and 1x binning, 2 seconds exposure settings.
% is set by controls: 0 for no effect and ±100 for the full control effect; potency is the fitted concentration of half-maximal effect.

Row | Compound | activity change, negative = cytotoxic | Potency
1 | Cc1cc(O)cc2c1C(=O)c1c(O)cc(O)cc1C2=O | -3.81% | 
2 | CCCc1c2c([nH]c(=O)c1C)C(=O)c1[nH]c(=O)c(C)c(CCC)c1C2=O | -18.6% | 
3 | C/C(=C\[C@@H](C)CC/C=C/CC/C=C/C(=O)O)[C@H](O)[C@H](C)C(=O)CCCC1CC(=O)NC(=O)C1 | 1.95% | 
4 | C/C(=C\[C@H](C)C(=O)C[C@H](O)CC1CC(=O)NC(=O)C1)[C@@H]1OC(=O)CCCC/C=C/C[C@@H](O)[C@@H]1C | -26.7% | 
5 | CN1CCc2cc3c(c4c2C1(C)C(=O)c1cc(O)ccc1-4)OCO3 (stereo not given) | -16.5% | 
6 | COC(=O)[C@@]12Oc3cccc(O)c3C(O)=C1C(=O)C[C@H](C)[C@H]2O | 3.53% [at 91.4 µM] | 
7 | COc1cc(/C=C/C(=O)OC[C@@H](Cc2ccc(O)c(OC)c2)[C@@H](COC(=O)/C=C/c2ccc(O)c(OC)c2)Cc2ccc(O)c(OC)c2)ccc1O |  | 7.41 µM (active)
8 | CN1CC[C@@]2([C@@]34CCN(C)[C@@H]3Nc3ccccc34)c3ccccc3N[C@@H]12 | -16.9% | 
9 | O=C1CC(c2ccc(O)cc2)Oc2cc(O)cc(O)c21 (stereo not given) | -25.1% | 
10 | COc1cc(C2OCC3C(c4ccc(O)c(OC)c4)OCC23)ccc1O (stereo not given) | -3.52% [at 9.19 µM] | 
11 | C[C@]12CC[C@]3(C1)[C@H](CC2=O)C[C@@H](OC(=O)c1ccccc1)[C@H]1[C@](C)(C(=O)O)CCC[C@@]13C |  | 6.6 µM (active)
12 | C=C[C@]1(C)CC[C@@H]([C@H](C)C(=O)/C=C/C(C)(C)O)O1 | -16.4% | 
13 | C/C1=C/[C@@H](C)[C@H](O)[C@@H](O)/C=C/CC/C=C/C(=O)O[C@@H]1[C@H](C)C(=O)CCCC1CC(=O)NC(=O)C1 | -19.9% | 
14 | CC[C@@H]1[C@H](C)[C@H](c2cc(OC)c(OC)cc2OC)[C@@H](C)[C@H](c2cc(OC)c(OC)cc2OC)[C@]12C=C(OC)C(=O)C=C2OC |  | 20.9 µM (active)
15 | C/C=C(/CO)C(=O)O[C@@H]1[C@H](O)[C@@H](C(=O)OC)O[C@@H]2C[C@H]3OC(n4cnc5c(N)ncnc54)[C@H](OC)[C@H]3O[C@@]12O (stereo not given in full) | -10.6% | 
16 | CN1CC[C@@]23c4ccccc4N[C@@H]1[C@@]21CCN(C)[C@@H]3Nc2ccccc21 | -22.1% | 
17 | CCC(=O)N[C@@H](C[C@H](C)C(Cl)(Cl)Cl)C(=O)N1C(=O)C=C(OC)[C@@H]1CC(C)C | -11.2% | 
18 | C[C@]12CCC[C@](C)(C(=O)O)[C@@H]1CC[C@@]1(C)c3cocc3CC[C@H]21 | -0.469% | 
19 | C=C1CC[C@@H](O[C@H]2C[C@@](O)([C@H](C)NC(=O)c3[nH]c(C)c(Cl)c3Cl)[C@H](O)[C@@H](C)O2)[C@@H]2C=C[C@H](C)C(/C(O)=C3/C(=O)[C@H](C(C)C)N([C@@H]4O[C@H](C)[C@H](OC(N)=O)[C@H](OC(C)=O)[C@@H]4OC)C3=O)[C@@H]12 (stereo not given in full) | -26.2% | 
20 | COC(=O)C1=C[C@]23C[C@@H](C)CC[C@@H]2[C@@]2(C)CC[C@@H](C(C)C)[C@@](O)(O3)[C@@H]12 | -31.1% | 

Row | Compound | activity change, negative = cytotoxic | Potency
21 | C/C=C1/C2=CCCN3C(=O)O[C@H]([C@H]1O)[C@H]23 | 8.09% | 
22 | O=C1CC(c2ccc(O)cc2)Oc2cc(O)ccc21 (stereo not given) | -13.3% | 
23 | C=CC(CCCCC)C1C(=O)NC(=O)C1C(=O)C1C2C(C)CC(C(=O)O)CC2CC1(O)C(=O)/C=C/C (stereo not given) | -26.5% | 
24 | C[C@H]1C=C[C@H]2CCCC[C@@H]2[C@H]1C(=O)[C@H]1CC2=C(C(=O)O)CCN2C1=O | -5.34% | 
25 | O=Cc1ccc2n1C[C@]1(OC2)O[C@H](CO)[C@@H](O)[C@@H]1O | -15.1% | 
26 | CCCCCC(=O)N[C@@H](CC(C)C)C(=O)N[C@H](C=O)CCC(=O)O (Hexanoyl-Leu-Glu-aldehyde) | 12.9% | 
27 | COc1ccc2[nH]c3c(c2c1)CCN1C[C@H]2C[C@@H](OC(=O)c4cc(OC)c(OC)c(OC)c4)[C@H](OC)[C@@H](OC)[C@H]2C[C@H]31 | -29.5% | 
28 | COc1cc(O)c(C(=O)[C@@H]2[C@H](CC=C(C)C)C(C)=CC[C@H]2c2ccccc2)c(O)c1 |  | 23.4 µM (active)
29 | C=C[C@](Cl)(CBr)CCC=C(C)C | 2.21% | 
30 | CN1CC[C@]2(c3cccc4c3N[C@H]3N(C)CC[C@@]43[C@]34CCN(C)[C@H]3Nc3ccccc34)c3ccccc3N[C@H]12 |  | 20.9 µM (active)
31 | CO[C@H]1/C=C/CCCCC(=O)O[C@@H](/C(C)=C/[C@H](C)C(=O)C[C@H](O)CC2CC(=O)NC(=O)C2)[C@@H](C)C1 | 0.235% | 
32 | CC[C@H](O)CCCCC[C@@H]1NC(=O)[C@H]2CCCCN2C(=O)[C@H]([C@H](C)CC)NC(=O)[C@H](Cc2cn(OC)c3ccccc23)NC1=O |  | 6.6 µM (active)
33 | C=C1CCC2C(C)(C(=O)O)CCC(CC/C(C)=C/C(=O)NC(CCC(N)=O)C(=O)O)[C@@]2(C)C1 (stereo not given in full) | 7.26% | 
34 | COc1cc2c(cc1OC)[C@@H](c1ccc3c(c1)OCO3)C(C)[C@@H](C)C2=O (stereo not given in full) | -23.5% | 
35 | C[C@H](CCC(O)C(C)(O)CO)[C@@]1(O)CC[C@@]2(C)C3=C(CC[C@@]21C)[C@@]1(C)CCC(OC(=O)CCC(=O)O)C(C)(C)[C@@H]1CC3 (stereo not given in full) |  | 29.5 µM (active)
36 | CO[C@H]1[C@@H](OC(=O)/C(C)=C\[C@@H]2O[C@@H]2[C@H]2O[C@H]2C)[C@H](O)[C@H](OCC23C[C@@H]4[C@H](C)CC[C@H]4C4(C=O)CC2C=C(C(C)C)C34C(=O)O)O[C@@H]1C (stereo not given in full) | -14.6% | 
37 | CO[C@@H](C[C@@H](C)[C@@H](O)/C=C/C=C/CNC(=O)C(C)(C)[C@H](O)\C(C)=C/C=C\C=C\Cc1cnco1)[C@]1(O)[C@@H](C)C(=O)N(C)[C@@]12COC2=O | 7.52% | 
38 | COc1cc2ccc(=O)oc2c(O)c1O[C@@H]1O[C@H](CO)[C@@H](O)[C@H](O)[C@H]1O | -11.6% [at 27.5 µM] | 
39 | C=CC(CCCCC)C1C(=O)NC(=O)C1C(=O)C1C(/C=C/C)C=CC2CC(C(=O)O)CC(C)C21 (stereo not given) |  | 23.4 µM (active)
40 | C=C[C@@]1(C)CC[C@@H]([C@H](C)C(C)=O)O1 | -2.57% | 

Reference: PubChem BioAssay (NCATS)
